From ChEMBL document CHEMBL2218924, “A broad activity screen in support of a chemogenomic map for kinase signalling research and drug discovery” (Biochem J, 2013)

How the values were obtained:
[1] = target: T1, Aurora kinase C (Homo sapiens) (UniProt Q9UQB9); conditions: at 1 µM
T1 sequence (whole entry): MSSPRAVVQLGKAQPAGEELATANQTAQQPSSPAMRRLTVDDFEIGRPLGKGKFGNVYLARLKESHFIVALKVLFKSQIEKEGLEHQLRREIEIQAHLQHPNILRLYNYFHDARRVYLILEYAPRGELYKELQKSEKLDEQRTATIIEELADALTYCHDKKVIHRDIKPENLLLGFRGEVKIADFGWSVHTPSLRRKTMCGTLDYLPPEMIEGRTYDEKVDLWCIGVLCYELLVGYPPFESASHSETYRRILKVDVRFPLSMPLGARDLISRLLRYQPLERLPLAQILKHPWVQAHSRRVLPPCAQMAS

[2] = target: T1, Aurora kinase C (Homo sapiens); conditions: at 10 µM
[3] = target: Tyrosine-protein kinase receptor UFO (Homo sapiens) (UniProt P30530); conditions: at 1 µM
[4] = target: Tyrosine-protein kinase receptor UFO (Homo sapiens) (UniProt P30530); conditions: at 10 µM
[5] = target: Protein-tyrosine kinase 6 (Homo sapiens) (UniProt Q13882); conditions: at 1 µM
[6] = target: Protein-tyrosine kinase 6 (Homo sapiens) (UniProt Q13882); conditions: at 10 µM
[7] = target: Tyrosine-protein kinase Blk (Homo sapiens) (UniProt P51451); conditions: at 1 µM
[8] = target: Tyrosine-protein kinase Blk (Homo sapiens) (UniProt P51451); conditions: at 10 µM
[9] = target: Tyrosine-protein kinase BTK (Homo sapiens) (UniProt Q06187); conditions: at 1 µM
[10] = target: Tyrosine-protein kinase BTK (Homo sapiens) (UniProt Q06187); conditions: at 10 µM

Chain of Tyrosine-protein kinase Blk (Homo sapiens) (P51451 2-505 limits assumed): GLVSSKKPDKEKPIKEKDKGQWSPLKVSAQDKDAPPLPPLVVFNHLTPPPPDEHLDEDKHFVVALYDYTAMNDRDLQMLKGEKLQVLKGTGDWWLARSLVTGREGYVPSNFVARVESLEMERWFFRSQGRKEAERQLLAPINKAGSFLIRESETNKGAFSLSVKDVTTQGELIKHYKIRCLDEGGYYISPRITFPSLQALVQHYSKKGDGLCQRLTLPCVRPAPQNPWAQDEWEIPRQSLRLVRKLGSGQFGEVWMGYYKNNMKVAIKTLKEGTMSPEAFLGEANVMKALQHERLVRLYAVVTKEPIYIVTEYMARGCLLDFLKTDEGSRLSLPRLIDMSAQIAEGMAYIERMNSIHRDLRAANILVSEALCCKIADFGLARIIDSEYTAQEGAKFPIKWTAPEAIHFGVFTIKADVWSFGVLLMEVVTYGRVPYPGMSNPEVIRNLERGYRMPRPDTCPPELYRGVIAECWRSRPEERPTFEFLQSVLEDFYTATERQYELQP
Chain of Tyrosine-protein kinase receptor UFO (Homo sapiens) (P30530 whole entry): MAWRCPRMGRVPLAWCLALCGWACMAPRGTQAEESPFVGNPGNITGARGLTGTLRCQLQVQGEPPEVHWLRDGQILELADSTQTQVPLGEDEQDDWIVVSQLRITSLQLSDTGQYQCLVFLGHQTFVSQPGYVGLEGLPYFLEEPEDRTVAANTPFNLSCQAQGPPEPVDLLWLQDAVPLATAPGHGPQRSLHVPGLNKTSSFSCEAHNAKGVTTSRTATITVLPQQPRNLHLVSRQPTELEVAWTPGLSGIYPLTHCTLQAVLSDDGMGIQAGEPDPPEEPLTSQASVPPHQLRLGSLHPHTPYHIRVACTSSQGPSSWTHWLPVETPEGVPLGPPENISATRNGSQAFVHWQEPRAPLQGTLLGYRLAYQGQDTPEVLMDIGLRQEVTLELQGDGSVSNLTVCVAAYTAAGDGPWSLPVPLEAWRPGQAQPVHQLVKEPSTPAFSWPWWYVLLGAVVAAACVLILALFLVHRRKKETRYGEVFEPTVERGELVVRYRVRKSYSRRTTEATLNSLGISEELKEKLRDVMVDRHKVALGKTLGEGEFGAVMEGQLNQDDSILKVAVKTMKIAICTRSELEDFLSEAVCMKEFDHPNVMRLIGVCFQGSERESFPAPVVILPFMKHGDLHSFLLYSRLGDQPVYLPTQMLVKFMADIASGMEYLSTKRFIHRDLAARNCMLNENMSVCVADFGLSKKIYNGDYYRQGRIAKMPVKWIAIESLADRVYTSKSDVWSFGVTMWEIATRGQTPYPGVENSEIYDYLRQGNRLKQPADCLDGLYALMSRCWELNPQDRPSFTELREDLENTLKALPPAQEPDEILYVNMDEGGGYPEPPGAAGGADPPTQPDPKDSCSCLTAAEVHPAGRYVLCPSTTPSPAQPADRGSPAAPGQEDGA
Chain of Protein-tyrosine kinase 6 (Homo sapiens) (Q13882 whole entry, looked up): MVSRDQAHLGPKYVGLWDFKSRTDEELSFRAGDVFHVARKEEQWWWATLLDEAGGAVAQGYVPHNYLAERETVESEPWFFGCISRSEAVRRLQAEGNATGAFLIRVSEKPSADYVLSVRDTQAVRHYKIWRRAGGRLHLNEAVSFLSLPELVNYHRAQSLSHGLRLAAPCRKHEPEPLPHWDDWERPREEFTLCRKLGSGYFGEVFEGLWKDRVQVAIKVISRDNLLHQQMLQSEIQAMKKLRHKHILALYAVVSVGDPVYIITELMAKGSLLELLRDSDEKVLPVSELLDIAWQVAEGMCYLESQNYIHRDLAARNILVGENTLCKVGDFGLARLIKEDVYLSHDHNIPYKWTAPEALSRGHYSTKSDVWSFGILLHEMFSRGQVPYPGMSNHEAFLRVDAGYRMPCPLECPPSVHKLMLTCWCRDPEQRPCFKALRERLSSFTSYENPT
Chain of Tyrosine-protein kinase BTK (Homo sapiens) (Q06187 whole entry): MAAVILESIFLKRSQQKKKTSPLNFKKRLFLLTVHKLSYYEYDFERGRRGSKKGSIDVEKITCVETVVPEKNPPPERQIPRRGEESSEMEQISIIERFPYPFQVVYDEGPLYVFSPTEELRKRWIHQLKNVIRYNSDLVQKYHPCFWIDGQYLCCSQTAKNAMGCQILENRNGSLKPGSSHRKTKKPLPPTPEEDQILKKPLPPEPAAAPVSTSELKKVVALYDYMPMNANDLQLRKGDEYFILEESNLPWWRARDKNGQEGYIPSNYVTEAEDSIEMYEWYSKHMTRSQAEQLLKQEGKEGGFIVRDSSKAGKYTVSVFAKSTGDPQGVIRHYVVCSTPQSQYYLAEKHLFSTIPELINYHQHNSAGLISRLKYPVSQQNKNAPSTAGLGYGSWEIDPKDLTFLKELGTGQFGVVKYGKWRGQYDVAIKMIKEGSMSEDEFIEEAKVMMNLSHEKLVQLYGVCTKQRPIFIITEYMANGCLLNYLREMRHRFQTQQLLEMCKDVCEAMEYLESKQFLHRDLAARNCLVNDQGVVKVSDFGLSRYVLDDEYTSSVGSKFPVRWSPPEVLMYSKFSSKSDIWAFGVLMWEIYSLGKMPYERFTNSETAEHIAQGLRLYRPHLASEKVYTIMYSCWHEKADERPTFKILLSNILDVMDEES

## N/C(=N\[N+](=O)[O-])N/N=C\c1ccc(-c2cccc([N+](=O)[O-])c2)o1
[1]
  residual activity: 97%
[2]
  residual activity: 88%
[3]
  residual activity: 94%
[4]
  residual activity: 93%
[5]
  residual activity: 97%
[6]
  residual activity: 96%
[7]
  residual activity: 98%
[8]
  residual activity: 89%

## CC(C)[C@H](CO)Nc1nc(Nc2cccc(Cl)c2)c2ncn(C(C)C)c2n1
[1]
  residual activity: 96%
[2]
  residual activity: 78%
[3]
  residual activity: 90%
[4]
  residual activity: 31%
[6]
  residual activity: 92%
[9]
  residual activity: 56%
[10]
  residual activity: 17%
[7]
  residual activity: 38%
[8]
  residual activity: 2%

## O=[N+]([O-])/C=C/c1ccc2c(c1)OCO2
[1]
  residual activity: 102%
[2]
  residual activity: 77%
[3]
  residual activity: 69%
[4]
  residual activity: 81%
[5]
  residual activity: 113%
[6]
  residual activity: 105%
[9]
  residual activity: 96%
[10]
  residual activity: 102%
[7]
  residual activity: 120%
[8]
  residual activity: 96%

## O=C1NC(=O)c2c1c1c3ccccc3n3c1c1c2c2ccccc2n1C1CCC3O1
[3]
  residual activity: 91%
[4]
  residual activity: 87%
[9]
  residual activity: 22%
[10]
  residual activity: 27%

## CC(C)(C)c1cc(C=C(C#N)C#N)cc(Br)c1O
[1]
  residual activity: 115%
[2]
  residual activity: 99%
[3]
  residual activity: 108%
[5]
  residual activity: 109%
[6]
  residual activity: 110%
[7]
  residual activity: 99%
[8]
  residual activity: 36%

## COc1cc2ncnc(Nc3ccc(OCc4ccccc4)cc3)c2cc1OC
[1]
  residual activity: 106%
[2]
  residual activity: 58%
[3]
  residual activity: 63%
[4]
  residual activity: 48%
[5]
  residual activity: 30%
[6]
  residual activity: 18%
[9]
  residual activity: 58%
[10]
  residual activity: 43%
[7]
  residual activity: 44%
[8]
  residual activity: 18%

## C[S+]([O-])c1ccc(-c2nc(-c3ccc(F)cc3)c(-c3ccncc3)[nH]2)cc1 (centres undefined)
[1]
  residual activity: 115%
[2]
  residual activity: 108%
[3]
  residual activity: 122%
[4]
  residual activity: 119%
[5]
  residual activity: 59%
[6]
  residual activity: 7%
[9]
  residual activity: 94%
[7]
  residual activity: 101%
[8]
  residual activity: 55%

## COC(=O)[C@@]1(O)C[C@H]2O[C@]1(C)n1c3ccccc3c3c4c(c5c6ccccc6n2c5c31)C(=O)NC4
[1]
  residual activity: 2%
[2]
  residual activity: 1%
[3]
  residual activity: 4%
[4]
  residual activity: -3%
[5]
  residual activity: 19%
[6]
  residual activity: 1%
[9]
  residual activity: -1%
[10]
  residual activity: -1%
[7]
  residual activity: 1%
[8]
  residual activity: 0%

## COc1ccc2c(c[n+](C)c3c4cc5c(cc4ccc23)OCO5)c1OC
[2]
  residual activity: 90%
[3]
  residual activity: 93%
[4]
  residual activity: 44%
[5]
  residual activity: 110%
[9]
  residual activity: 93%
[8]
  residual activity: 90%

## CCc1nc(-c2ccc(OC)cc2)[nH]c1-c1ccncc1
[1]
  residual activity: 103%
[5]
  residual activity: 110%
[6]
  residual activity: 108%
[9]
  residual activity: 100%
[10]
  residual activity: 105%
[7]
  residual activity: 112%
[8]
  residual activity: 79%

## O=C1c2ccccc2-c2nc3nnnn3nc21
[3]
  residual activity: 81%
[4]
  residual activity: 42%
[7]
  residual activity: 79%
[8]
  residual activity: 47%

## O=c1[nH]c2ccccc2n1C1CCN(Cc2ccc(-c3nc4cc5[nH]cnc5cc4nc3-c3ccccc3)cc2)CC1
[1]
  residual activity: 108%
[2]
  residual activity: 86%
[3]
  residual activity: 77%
[4]
  residual activity: 64%
[5]
  residual activity: 110%
[6]
  residual activity: 79%
[9]
  residual activity: 91%
[10]
  residual activity: 76%
[7]
  residual activity: 94%
[8]
  residual activity: 50%

## c1cc(-c2cnn3cc(-c4ccc(OCCN5CCCCC5)cc4)cnc23)ccn1
[1]
  residual activity: 35%
[2]
  residual activity: 4%
[3]
  residual activity: 76%
[4]
  residual activity: 24%
[5]
  residual activity: 53%
[6]
  residual activity: 7%
[9]
  residual activity: 69%
[10]
  residual activity: 23%
[7]
  residual activity: 25%
[8]
  residual activity: 4%

## COc1cc(OC)c(/C=C2\C(=O)Nc3ccccc32)c(OC)c1
[1]
  residual activity: 83%
[2]
  residual activity: 87%
[3]
  residual activity: 98%
[4]
  residual activity: 71%
[5]
  residual activity: 104%
[6]
  residual activity: 96%
[9]
  residual activity: 93%
[10]
  residual activity: 88%
[7]
  residual activity: 92%
[8]
  residual activity: 81%

## COc1ccc2c(c1)/C(=C/c1cnc[nH]1)C(=O)N2
[1]
  residual activity: 34%
[2]
  residual activity: 4%
[6]
  residual activity: 71%
[7]
  residual activity: 81%
[8]
  residual activity: 22%

## O=C1Nc2ccc3ncsc3c2/C1=C/c1c[nH]cn1
[1]
  residual activity: 18%
[2]
  residual activity: -1%
[3]
  residual activity: 26%
[4]
  residual activity: 8%
[5]
  residual activity: 66%
[6]
  residual activity: 34%
[9]
  residual activity: 88%
[10]
  residual activity: 47%
[7]
  residual activity: 44%
[8]
  residual activity: 5%

## CCn1cnc2c(Nc3cccc(Cl)c3)nc(N[C@@H]3CCCC[C@@H]3N)nc21
[1]
  residual activity: 22%
[2]
  residual activity: 3%
[3]
  residual activity: 78%
[4]
  residual activity: 21%
[5]
  residual activity: 94%
[6]
  residual activity: 34%
[9]
  residual activity: 71%
[10]
  residual activity: 9%
[7]
  residual activity: 14%
[8]
  residual activity: 2%
